{"source": "the supplement of paper PMC10338343", "note": "± gives the standard deviation."}
{"test_system": "MILI (PIWIL2) piRISC loaded with L1MC piRNA (26 nt)", "assay": "pre-steady-state target cleavage rate (min^-1); guide: L1MC piRNA 5'p-UAACUAAAUACUAUGCAAGCUGUAGG; MIWI and MILI are mouse PIWI proteins and EfPiwi is from a freshwater sponge; tags in brackets are library labels; higher = faster piRNA-guided slicing of the target", "settings": "auxiliary factor: 500 nM mouse GTSF1", "in_short": "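The pre-steady-state cleavage rate was obtained by Cleave-'n-Seq with a burst-and-steady-state fit. A transcribed, DNA-blocked target RNA library (0.1 nM) was mixed with 1 nM active affinity-purified piRISC carrying one synthetic guide, with or without 500 nM GTSF1 partner protein, in HEPES–potassium acetate buffer at 33 °C for 0–8 or 0–960 min. Uncleaved targets were sequenced and normalised to depth and to weakly complementary targets, with three trials pooled and k3 capped at 0.0001 min^-1.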"}
{"sequence": "UCCUCCUACAGCUUGCAUAGUAUUUUGUAA", "pre-steady-state target cleavage rate": "0.092 ± 0.019"}
{"sequence": "UCCUGGUAGUCCUUGCAUAGUAUUUACAAA", "pre-steady-state target cleavage rate": "0.00835 ± 0.0045"}
{"sequence": "UCCUGGAACAGCUUGCAUAGUAUUAACAAA", "pre-steady-state target cleavage rate": "0.104 ± 0.029"}
{"sequence": "UCCUCCUUGUGCUUGCAUAGUAUUUACAAA", "pre-steady-state target cleavage rate": "0.0181 ± 0.0068"}
{"sequence": "UCCUGGUACAGCAAGCAUAGUAUUUAGAAA", "pre-steady-state target cleavage rate": "0.104 ± 0.031"}
{"sequence": "UCCUGCUACAGCUUGCAAUGUAUUUAGAAA", "pre-steady-state target cleavage rate": "0.0407 ± 0.013"}
{"sequence": "UCCUGGAUCAGCUUGCAUAGUAAAAAGUUA", "pre-steady-state target cleavage rate": "0.102 ± 0.019"}
{"sequence": "UCCUGGAACAGCUUGCAUAGUAUUUUCUAA", "pre-steady-state target cleavage rate": "0.0162 ± 0.0068"}
{"sequence": "UCCUCCUACAGCUUGCAAUGUAUUUAGUAA", "pre-steady-state target cleavage rate": "0.0921 ± 0.012"}
{"sequence": "UCCUGGAUCAGCUUGGAUAGUAUUUACUUA", "pre-steady-state target cleavage rate": "0.107 ± 0.026"}
{"sequence": "UCCUGGAUGAGCUUGCAUAGUAUUAUCUUA", "pre-steady-state target cleavage rate": "0.00985 ± 0.0048"}
{"sequence": "UCCUGCUACUCGUUGCAUAGUAUUUACAAA", "pre-steady-state target cleavage rate": "0.0703 ± 0.016"}
{"sequence": "UCCUGGAACAGCUUGCAUAGUAUAUUCAAA", "pre-steady-state target cleavage rate": "0.0758 ± 0.022"}
{"sequence": "UCCUGGAUGUCCUUGCUAUGUAUUUAGUUA", "pre-steady-state target cleavage rate": "0.00552 ± 0.0044"}
{"sequence": "UCCUGGAUGAGCUUGCAUAGUAUUUUCAUA", "pre-steady-state target cleavage rate": "0.0108 ± 0.0059"}
{"sequence": "UCCUCCUACAGCUUGCAUAGUUAAUACAAA", "pre-steady-state target cleavage rate": "0.014 ± 0.0056"}
{"sequence": "UCCUGGAUGAGCUUGCAUAGUAUUUACUAA", "pre-steady-state target cleavage rate": "0.00674 ± 0.0044"}
{"sequence": "UCCUGGAUCUGCUUGCAUAGAAUUUAGUUA", "pre-steady-state target cleavage rate": "0.0261 ± 0.0069"}
{"sequence": "UCCUGGAUGUGCUUGCAUUGUAUUUAGAUA", "pre-steady-state target cleavage rate": "0.0503 ± 0.009"}
{"sequence": "UCCUGGAACACCUUGCAUAGUAUUUAGUAA", "pre-steady-state target cleavage rate": "0.17 ± 0.022"}
{"sequence": "UCCUGGAUGAGCUUGCAUAGAAUUUUGUUA", "pre-steady-state target cleavage rate": "0.0139 ± 0.0063"}
{"sequence": "UCCUGGAUCAGCUAGCAUAGUAUUUACAAA", "pre-steady-state target cleavage rate": "0.127 ± 0.023"}
{"sequence": "UCCUGGAUGUCGAAGCAUAGUAUUUAGUA", "pre-steady-state target cleavage rate": "0.0246 ± 0.008"}
{"sequence": "UCCUGGAUGUCGAAGCAUAGUAUUUAGGUA", "pre-steady-state target cleavage rate": "0.00926 ± 0.0047"}
{"sequence": "UCCUGGAUGUCGAUGCAUAGUAUUUAGUCUA", "pre-steady-state target cleavage rate": "0.0115 ± 0.0055"}
{"sequence": "UCCUGGAUGUCCUUGCUUAGUAUUUAGAUA", "pre-steady-state target cleavage rate": "0.0358 ± 0.0092"}
{"sequence": "UCCUGGAACAGCUUGCAUAGUAUUUACUAA", "pre-steady-state target cleavage rate": "0.0459 ± 0.013"}
{"sequence": "UCCUGCUACAGCUUGCAAUGUAUUUUCAAA", "pre-steady-state target cleavage rate": "0.00975 ± 0.0041"}
{"sequence": "UCCUGGAUGUGCAUGCAUAGAAUUUAGUUA", "pre-steady-state target cleavage rate": "0.00714 ± 0.0044"}
{"sequence": "UCCUGGAUCAGCAACCAUAGUAUUUAGUAA", "pre-steady-state target cleavage rate": "0.0962 ± 0.012"}
{"sequence": "UCCUGGAUGACGUUGCAUAGUAUUUAGUAA", "pre-steady-state target cleavage rate": "0.136 ± 0.022"}
{"sequence": "UCCUGGUACAGCAUGCAUAGUAUUUUCAAA", "pre-steady-state target cleavage rate": "0.0847 ± 0.026"}
{"sequence": "UCCUCCUACAGCUUGCAUACUAUUUUCAAA", "pre-steady-state target cleavage rate": "0.0677 ± 0.018"}
{"sequence": "UCCUGGAACAGCAUGCAUAGUAUUUUCAAA", "pre-steady-state target cleavage rate": "0.066 ± 0.018"}
{"sequence": "UCCUCCUACAGCUUGCUAAGUAUUUAGUAA", "pre-steady-state target cleavage rate": "0.0708 ± 0.013"}
{"sequence": "UCCUCCUUGUGCUUGCAUAGUAUUUUCAAA", "pre-steady-state target cleavage rate": "0.0192 ± 0.0073"}
{"sequence": "UCCUCCUACAGCUUGCUAUGUAUUUAGUAA", "pre-steady-state target cleavage rate": "0.021 ± 0.0069"}
{"sequence": "UCCUGGAUGUGCUAGCAUAGUAUUUACUUA", "pre-steady-state target cleavage rate": "0.0865 ± 0.019"}
{"sequence": "UCCUGGUACAGCUUGCAUACUAUAUAGUUA", "pre-steady-state target cleavage rate": "0.0326 ± 0.013"}
